Assay results reported in PubChem BioAssay.
Values joined by “and” are separate entries in the source; they are usually repeats but may differ in a detail not shown here. Equal entries are not always repeated. Active and inactive are the calls of the source. Rule as the data show it, unless noted: active = inhibition above about 80%; inactive = the rest.

Columns and labels:
[1] = sensitizers of A549 cells to miR-34 induction, primary screen, imaging, A549 dox-inducible miR-34, nuclei and caspase counts (AID 1347080;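 active = compounds whose cell count with miR-34 switched on is under 0.7 times the count with it off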); conditions: A549 miR-34 inducible, Hoechst nuclei count, 48 h
[2] = survival rescue of mitochondrial mutant cells in low glucose, primary screen, MELAS cybrids, Rieske KO mouse fibroblasts, CellTiter-Glo (AID 1508586;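 active = mean z-score across replicates of 1.96 or higher in either the MELAS or the Rieske mutant cell line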;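 also: z relative to plate mean and SD of compound and empty wells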)
[3] = LFS_MB_P medulloblastoma growth inhibition, cell-based, chromothripsis tumors, cisplatin or BGB combos (AID 1671449); conditions: LFS_MB_P medulloblastoma cells;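 also: cells exposed for 96 hours; 0% = vehicle DMSO and 100% = killing by high DMSO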
[4] = HDN33 neuroblastoma growth inhibition, cell-based, chromothripsis tumors, cisplatin or BGB combos (AID 1671450); conditions: HDN33 neuroblastoma cells, stronger effect = higher value;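 also: cells exposed to compound for four days; 0% = vehicle DMSO and 100% = cell killing by high DMSO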
[5] = ICB984 medulloblastoma cell growth inhibition, synergistic combos for chromothripsis tumors, cisplatin or BGB combos (AID 1671451; call rule not given here;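 also: cells exposed for 96 hours before readout; 0% = vehicle DMSO and 100% = killing by high DMSO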); conditions: ICB984 medulloblastoma cells, drug combinations, stronger effect = higher value
[6] = LFS_MB_1R medulloblastoma cell growth inhibition, synergistic combos for chromothripsis tumors, cisplatin or BGB combos (AID 1671452); conditions: LFS_MB_1R medulloblastoma cells, stronger effect = higher value;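 also: cells exposed for 96 hours before readout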
[7] = HTB85 osteosarcoma cell growth inhibition, synergistic combos for chromothripsis tumors, BGB or cisplatin IC20 combos (AID 1671453); conditions: HTB85 osteosarcoma cells, drug combinations, stronger effect = higher value;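 also: cells exposed for 96 hours before readout; 0% = vehicle DMSO and 100% = high DMSO killing control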
[8] = CRL2098 osteosarcoma cell growth inhibition, synergistic combos for chromothripsis tumors, BGB or cisplatin IC20 combos (AID 1671454); conditions: CRL2098 osteosarcoma cells, drug combinations, stronger effect = higher value;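 also: cells exposed for 96 h before readout; 0% = vehicle DMSO and 100% = killing by high DMSO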
[9] = HD-MB03 medulloblastoma cell growth inhibition, synergistic combos for chromothripsis tumors, BGB or cisplatin IC20 combos (AID 1671455; in the data active = inhibition above about 83%;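 also: 0% = vehicle DMSO and 100% = high DMSO as cytotoxic control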); conditions: HD-MB03 medulloblastoma cells, stronger effect = higher value
[10] = UWB1.289 ovarian carcinoma cell growth inhibition, synergistic combos for chromothripsis tumors, BGB or cisplatin combos (AID 1671456); conditions: UWB1.289 ovarian carcinoma cells, stronger effect = higher value;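 also: cells exposed to compound for four days; 0% = vehicle DMSO and 100% = killing by high DMSO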
[11] = LFS_MB_2R medulloblastoma cell growth inhibition, synergistic combos for chromothripsis tumors, cisplatin combos (AID 1671457); conditions: LFS_MB_2R medulloblastoma cells, stronger effect = higher value;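 also: cells exposed to compound for four days before readout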
[12] = MDA-MB-436 breast carcinoma cell growth inhibition, synergistic combos for chromothripsis tumors, BGB or cisplatin combos (AID 1671458; call rule not given here;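 also: cells exposed for 96 hours; 0% = vehicle DMSO and 100% = killing by high DMSO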); conditions: MDA-MB-436 breast carcinoma growth inhibition, drug combinations, stronger effect = higher value
[13] = UWB1.289_BRCA1 ovarian cancer growth, cell-based, BGB or cisplatin combinations (AID 1671459); conditions: UWB1.289 BRCA1 ovarian carcinoma, drug combinations, stronger effect = higher value
[14] = human astrocyte viability loss, single and combined drugs, cytotoxicity control for chromothriptic childhood tumor combination screen, cell-based, BGB or cisplatin IC20 combos (AID 1671460); conditions: Human astrocytes, drug combinations, stronger effect = higher value;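 also: cells exposed to compounds for 96 hours before viability readout; 0% = vehicle and 100% = killing control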
[15] = growth inhibition of BT084 medulloblastoma cells, cell-based, ICGC_MB145, cisplatin and BGB IC40 combos (AID 1671461); conditions: drug combinations, stronger effect = higher value;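 also: cells exposed to drugs for 96 hours; 0% = vehicle DMSO and 100% = high DMSO full killing control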
[16] = growth inhibition of RCMB18 medulloblastoma cells, cell-based, cisplatin and BGB IC40 combos (AID 1671462); conditions: stronger effect = higher value;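 also: cells exposed to compound for four days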
[17] = growth inhibition of CRL1545 osteosarcoma cells, cell-based, cisplatin and BGB IC20 combos (AID 1671464); conditions: stronger effect = higher value;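 also: cells exposed to compound for 96 hours before readout; 0% = vehicle DMSO and 100% = high DMSO killing control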
[18] = hESC survival regulators, cell-based (AID 493140; call rule not given here;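 also: cells exposed to compounds for four days before counting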); conditions: human embryonic stem cell survival screen; stronger effect = higher value
[19] = liver-stage malaria parasite growth inhibition, primary screen, cell-based, HepG2, luciferase luminescence, HepG2 viability (AID 624349; in the data active = parasite load remaining mostly below about 12%, no sharp cut-off; inactive = mostly above about 10%;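 also: 100% = mean of DMSO negative control wells on the same plate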); conditions: P. berghei liver stage in HepG2, luciferase luminescence, concentration not given here; parasite load remaining: stronger effect = lower value; viability: measured here: HepG2 viability without parasites
[20] = stronger effect = lower value, cell number ratio, induced over uninduced
[21] = measured here: relative caspase fold change +Dox/-Dox
[22] = measured here: total cells with miR-34 induction, stronger effect = lower value
[23] = measured here: total cells without miR-34 induction
[24] = MELAS cybrid survival, CellTiter-Glo 48 h, stronger effect = higher value
[25] = Rieske KO mouse fibroblast survival, CellTiter-Glo 72 h
[26] = measured here: combination with BGB IC40, at 0.05 µM
[27] = measured here: with BGB IC20 combination, at 0.5 µM
[28] = measured here: with cisplatin IC20 combination, at 0.5 µM
[29] = measured here: combination with cisplatin, at 0.5 µM
[30] = measured here: combination with cisplatin, at 5 µM

Structure (SMILES): CN(C)CC(=O)Nc1ccc2[nH]c(=O)c3ccccc3c2c1
- fold change [1, 20]: 0.941 (inactive) and 0.916 (inactive)
- fold change [1, 21]: 0.694 and 0.571
- cell count [1, 22]: 5000 and 7760
- cell count [1, 23]: 5310 and 8470
- z-score [2, 24]: -0.15 (inactive) and -0.352 (inactive)
- z-score [2, 25]: -0.197 and 0.819
- inhibition ([3]; at 0.5 µM, stronger effect = higher value): -18.5% (inactive) and -17% (inactive) and -7.46% (inactive)
- inhibition ([3]; measured here: combination with BGB IC20, at 0.005 µM): 12.4% and -8.96% and -31.5%
- inhibition ([3]; measured here: combination with BGB IC40, at 0.005 µM): -19.5% and -21.6% and -39.4%
- inhibition [3, 26]: -14.8% and -27.5% and -40.5%
- inhibition ([3]; measured here: combination with cisplatin, at 0.5 µM, stronger effect = higher value): -45.3% and -39.5% and -30.4%
- inhibition ([3]; measured here: combination with cisplatin, at 5 µM, stronger effect = higher value): 4.17% and -17.8% and -4.6%
- inhibition ([4]; BGB combo, at 5 µM): 7.32% and -6.67% and -9.33%
- inhibition ([4]; at 0.5 µM): 6.02% (inactive) and -1.05% (inactive) and -19% (inactive)
- inhibition ([4]; cisplatin combo, at 5 µM): 17.1% and 1.58% and -10.8%
- inhibition [4, 27]: -3% and -3.63% and -21.1%
- inhibition [4, 28]: 16.9% and 5.73% and -18.5%
- inhibition ([4]; single agent, at 5 µM): 15.5% and 10.2% and 30.1%
- inhibition ([5]; BGB IC20 combo, at 0.005 µM): -13.3% and -2.95% and -7.79%
- inhibition ([5]; BGB IC40 combo, at 0.005 µM): -17% and -47.2% and -17.2%
- inhibition ([5]; BGB IC40 combo, at 0.05 µM): -0.058% and 4.16% and -0.711%
- inhibition ([5]; at 0.5 µM): -28.4% (inactive) and -20.4% (inactive) and -5.86% (inactive)
- inhibition ([5]; cisplatin combo, at 0.05 µM): -2.85% and 1.48% and -4.33%
- inhibition ([5]; cisplatin combo, at 0.5 µM): -27.2% and -5.09% and 16.6%
- inhibition ([5]; cisplatin combo, at 5 µM): -20% and -21% and -0.405%
- inhibition ([5]; measured here: 5 uM single agent, at 5 µM): -18.7% and -14.3% and -10.6%
- inhibition ([6]; at 0.5 µM): -13.8% (inactive) and -13.5% (inactive) and -14% (inactive)
- inhibition [6, 26]: -3.83% and -23.1% and -25.7%
- inhibition [6, 29]: 0.486% and -10.2% and -9.3%
- inhibition [6, 30]: -18.1% and 3.23% and -15.4%
- inhibition ([7]; at 0.5 µM): -2.64% (inactive) and 6.11% (inactive) and -9.79% (inactive)
- inhibition ([7]; measured here: with BGB IC20, at 0.5 µM): -8.36% and -5.68% and -25.9%
- inhibition ([7]; measured here: with BGB IC20, at 5 µM): -24.1% and 8.44% and -2.25%
- inhibition ([7]; measured here: with cisplatin IC20, at 0.5 µM): -8.52% and 5.14% and 3.46%
- inhibition ([7]; measured here: with cisplatin IC20, at 5 µM): -29.8% and -39.5% and -46.8%
- inhibition ([7]; single agent, at 5 µM): 1.63% and -7.42% and 3.8%
- inhibition ([8]; at 0.5 µM): -36.8% (inactive) and -23.4% (inactive) and -51.4% (inactive)
- inhibition ([8]; measured here: combination with BGB at IC20, at 0.5 µM): -71.3% and -23.5% and -26.5%
- inhibition ([8]; measured here: combination with cisplatin at IC20, at 0.5 µM): -19% and -5.62% and -82%
- inhibition ([9]; at 0.5 µM): -0.31% (inactive) and -9.88% (inactive) and -18.4% (inactive)
- inhibition ([9]; measured here: combo with BGB at IC20, at 0.5 µM): 0.82% and -0.47% and -22%
- inhibition ([9]; measured here: combo with cisplatin at IC20, at 0.5 µM): -8.4% and -20.4% and -29.9%
- inhibition ([10]; at 0.5 µM): 3.12% (inactive) and 0.71% (inactive) and -1.11% (inactive)
- inhibition ([10]; measured here: inhibition with BGB combination, at 0.05 µM): -1.46% and -11.5% and -12.3%
- inhibition ([10]; measured here: inhibition with cisplatin combination, at 0.05 µM): -5.87% and -5.94% and -12.4%
- inhibition ([11]; at 0.5 µM): -1.17% (inactive) and -17.8% (inactive) and -26.4% (inactive)
- inhibition [11, 29]: -1.41% and -14.7% and -24.5%
- inhibition [11, 30]: -64% and -69.6% and -24.6%
- inhibition ([12]; at 0.5 µM): -4.41% (inactive) and -15.5% (inactive) and -5.43% (inactive)
- inhibition ([12]; measured here: BGB combination, at 0.5 µM): -3.67% and -13.7% and -14%
- inhibition ([12]; measured here: BGB combination, at 5 µM): -15.9% and -32.7% and -34.6%
- inhibition ([12]; measured here: cisplatin combination, at 0.5 µM): -8.29% and -33% and -6.83%
- inhibition ([12]; measured here: cisplatin combination, at 5 µM): -17.2% and -39.2% and -6.55%
- inhibition ([13]; BGB combination, concentration series, at 5 µM): -7.67% and -9.61% and 17%
- inhibition ([13]; at 0.5 µM): 1.59% (inactive) and -0.05% (inactive) and -1.7% (inactive)
- inhibition ([13]; cisplatin combination, concentration series, at 5 µM): 16.4% and 6.78% and -0.772%
- inhibition ([14]; at 0.5 µM): 0.7% (inactive) and -7.07% (inactive) and 10.3% (inactive)
- inhibition ([14]; measured here: combo with BGB IC20, at 0.5 µM): -4.06% and -11% and -10.6%
- inhibition ([14]; measured here: combo with cisplatin IC20, at 0.5 µM): 6.3% and -10.6% and 20.9%
- inhibition ([15]; at 0.5 µM): -5% (inactive) and -17.7% (inactive) and -25% (inactive)
- inhibition ([15]; cisplatin combination, at 0.5 µM): -11% and 0.828% and -68.7%
- inhibition ([15]; cisplatin combination, at 5 µM): -4.17% and -13.1% and -46%
- inhibition ([15]; measured here: BGB IC40 combination 0.05 uM, at 0.05 µM): 25% and 2.93% and -19.8%
- inhibition ([15]; single agent, at 5 µM): -11.5% and -8.61% and -15%
- inhibition ([16]; at 0.5 µM): -10.8% (inactive) and -26% (inactive) and -30.1% (inactive)
- inhibition ([16]; cisplatin combo, at 5 µM): -47.6% and -22.2% and -34.1%
- inhibition ([16]; measured here: BGB IC40 combination, at 0.05 µM): 1.7% and -24.6% and -7.83%
- inhibition [16, 29]: -0.146% and -31.4% and -63.1%
- inhibition ([16]; single agent, at 5 µM): -17.1% and -32.1% and -45.8%
- inhibition ([17]; at 0.5 µM): -19.1% (inactive) and 4.9% (inactive) and -4.49% (inactive)
- inhibition [17, 27]: -45.9% and 5.19% and -19.6%
- inhibition [17, 28]: -8.03% and 2.6% and 1.49%
- inhibition ([17]; single agent, at 0.05 µM): 18.8% and -30.7% and 29.1%
- inhibition ([17]; single agent, at 5 µM): -20.3% and -21.7% and -53.8%

Structure (SMILES): CC(C)(C)C(=O)OCOC(=O)[C@@H]1N2C(=O)[C@@H](N=CN3CCCCCC3)[C@H]2SC1(C)C
- survival [18]: 17.2 (inactive)
- parasite load remaining [19]: 86.3% (inactive)
- viability [19]: 108%
- fold change [1, 20]: 0.956 (inactive)
- fold change [1, 21]: 0.721
- cell count [1, 22]: 9610
- cell count [1, 23]: 10100
- z-score [2, 24]: 0.579 (inactive)
- z-score [2, 25]: -0.414
